Results: PubChem BioAssay (Tox21)
Where “and” joins values, the source holds several entries; their conditions need not be identical. Identical values can stand only once. Inconclusive results are not listed. Where a call stands in place of a potency, no number is given. The source holds several records for some structures; these can differ, active in one and inactive in another. Calls of active or inactive are those of the source. The call rests on the fitted dose curve; in most records, active means well fitted inhibition curve with a large enough effect in the repeat runs; inconclusive means weak or mixed curves; inactive means no such curve, though single readings can be large or run the other way.

Target: Cytochrome P450 2C9 (Homo sapiens) (UniProt P11712)
Experiment: Cytochrome P450 Family 2 Subfamily C Member 9 (CYP2C9) small molecule antagonists: luciferase reporter qHTS assay (AID 1671198); further: nearly all actives have a fitted effect of over 50% in size
Conditions: P450-Glo CYP2C9 enzyme assay, luciferin luminescence; series mostly up to 115 µM
Description: U.S. Tox21 Program National Center for Advancing Translational Sciences [NCATS] U.S. Environmental Protection Agency [EPA] National Institutes of Environmental Health Sciences [NIEHS] National Toxicology Program [NTP] U.S. Food and Drug Administration [FDA] Tox21 Assay Overview: Cytochrome P450 (CYP) enzymes are membrane-bound hemeproteins that play a key role in metabolism of drugs and xenobiotics. Evaluation of the effect of chemicals on CYP isozymes is useful to minimize the adverse drug reactions and toxicities in drug development process. Tox21 chemicals were tested for their effect on CYP enzyme activities by using P450-Glo (TM) screening systems (Promega Corporation, Madison, WI). These systems provide a luminescent method containing proluciferin substrates and are converted to luciferin products by CYP isozymes. The luciferin products formed are detected with a luciferin detection reagent, and the amount of light produced is proportional to CYP activity. P450-Glo (TM) CYP2C9 screening system (Catalog. No. V9790) was used to detect the compounds that interfere in CYP2C9 activity.
Tox21 Assay Protocol Summary: Two ul of enzyme-substrate mix was dispensed into medium binding white/solid 1536-well plates (Greiner Bio-One North America Inc., Monroe, NC) using a BioRaptr Flying Reagent Dispenser (FRD, Beckman Coulter, Brea, CA). […] The assay plates were incubated at room temperature for 10 min. Then 2 ul of NADPH regeneration solution was added to each well of the assay plates using an FRD and incubated at 37C for 1 h. The reaction was stopped by adding 4 ul of detection reagent using an FRD and after 20 min incubation at room temperature the luminescence signal was measured using a ViewLux plate reader (Perkin Elmer, Shelton, CT). Data were expressed as relative luminescence units.
Potency means the concentration at half of the fitted maximal effect.

Chain of Cytochrome P450 2C9 (Homo sapiens) (P11712 whole entry, looked up): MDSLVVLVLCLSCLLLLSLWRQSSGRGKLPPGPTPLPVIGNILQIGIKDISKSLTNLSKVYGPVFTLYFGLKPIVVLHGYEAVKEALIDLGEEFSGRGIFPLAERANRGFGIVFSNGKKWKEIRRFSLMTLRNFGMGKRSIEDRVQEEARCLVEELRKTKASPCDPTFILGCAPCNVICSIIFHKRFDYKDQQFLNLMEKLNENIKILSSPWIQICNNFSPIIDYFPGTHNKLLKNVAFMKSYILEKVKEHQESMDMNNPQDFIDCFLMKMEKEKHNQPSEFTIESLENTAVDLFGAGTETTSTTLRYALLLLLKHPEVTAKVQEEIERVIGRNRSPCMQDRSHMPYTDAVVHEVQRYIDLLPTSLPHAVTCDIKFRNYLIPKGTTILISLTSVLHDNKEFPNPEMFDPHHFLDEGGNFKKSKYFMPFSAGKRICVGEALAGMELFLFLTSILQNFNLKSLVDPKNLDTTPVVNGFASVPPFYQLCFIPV

Row | Compound | Potency
1 | CC(C)(C#N)c1cc(Cn2cncn2)cc(C(C)(C)C#N)c1 | 9.75 µM (active) and 8.71 µM (active)
2 | CC(=O)c1ccc(O)cc1 | inactive
3 | C[C@]12CCC(=O)C=C1CC[C@@H]1[C@@H]2[C@@H](O)C[C@@]2(C)[C@H]1CC[C@]2(O)C(=O)CO | inactive
4 | CC(C)=CCl | inactive
5 | C=Cc1ccc(C)cc1 | inactive
6 | CCOCC(=O)O | inactive
7 | Cc1ccc([N+](=O)[O-])cc1S(=O)(=O)O | 56.4 µM (active)
8 | CN(C)CCOC(=O)COc1ccc(Cl)cc1 | inactive
9 | COc1ccc(CCC(C)=O)cc1 | inactive
10 | CC(C)CC(C)O (stereo not given) | inactive and 31.7 µM (active)
11 | CC(C)(Oc1ccc(CCNC(=O)c2ccc(Cl)cc2)cc1)C(=O)O | 28.3 µM (active) and 13.8 µM (active)
12 | CC1(C)CC(N)CC(C)(CN)C1 (stereo not given) | inactive
13 | COCCCN | inactive
14 | O=C1CCCC1 | inactive
15 | CCO[Si](CCC#N)(OCC)OCC | inactive
16 | Cc1ccc(S(=O)(=O)N=C=O)cc1 | inactive
17 | Clc1ccccn1 | inactive
18 | O=C(O)/C=C/C(=O)O | inactive
19 | CCCCCCCCCCO | inactive
20 | C=CC(=O)OCCC(=O)O | inactive

Row | Compound | Potency
21 | Brc1ccc(Br)c(Br)c1 | inactive
22 | CC(=O)OC1CC(C)OC(C)O1 (stereo not given) | inactive
23 | CSc1ccc(Cl)cc1 | inactive
24 | CC(C)OC(=O)COc1ccc(Cl)cc1Cl | 35 µM (active) and 35.6 µM (active)
25 | CCCCCCCCCCCCCCCC(=O)OC(C)C | inactive
26 | CC(=O)OCCOC(C)=O | inactive
27 | CNC(=O)Oc1ccc2c(c1)[C@]1(C)CCN(C)[C@@H]1N2C | 71 µM (active) and inactive
28 | CN1C(=O)CC[C@H]1c1cccnc1 | inactive
29 | O=C(O)c1cc2ccccc2cc1O | 62.8 µM (active) and 56.4 µM (active)
30 | OC1C(O)C(O)C(O)C(O)C1O (stereo not given) | inactive
31 | C=CC(C)CCCC(C)(C)O (stereo not given) | inactive
32 | NCCCCCCN | inactive
33 | NCCNCCN | inactive
34 | C[Si]1(C)O[Si](C)(C)O[Si](C)(C)O[Si](C)(C)O1 | inactive
35 | CCOC(=O)n1ccn(C)c1=S | inactive
36 | C=CCCCCCCCCC(=O)O | 39.9 µM (active)
37 | CNC(=S)N(C)C | inactive
38 | O=C1C(c2[nH]c3ccccc3c2O)=Nc2ccccc21 | inactive
39 | O=c1[nH]cnc2[nH]ncc12 | inactive
40 | CCCOC(=O)c1ccccc1 | inactive
